Most compounds without a hit are left out; they make up all but 1.7% or so of the library.
CCHF vOTU inh: blocks the CCHF virus ovarian tumor domain protease; CCHFV vOTU protease, Pep-AMC fluorescence; inhibition, % at 11.5 µM; actives 0.55% (n = 370,000); in the data active means inhibition above about 30%; further: 0% = vehicle wells with enzyme and 100% = no enzyme wells
VHR inh abs: blocks human VHR1 dual specificity phosphatase; P51452; recombinant VHR phosphatase, pNPP absorbance; inhibition, % at 13.3 µM; actives 0.52% (n = 290,000); AID 1654; in the data active means inhibition above about 50%
Target sequence (P51452 whole entry, looked up): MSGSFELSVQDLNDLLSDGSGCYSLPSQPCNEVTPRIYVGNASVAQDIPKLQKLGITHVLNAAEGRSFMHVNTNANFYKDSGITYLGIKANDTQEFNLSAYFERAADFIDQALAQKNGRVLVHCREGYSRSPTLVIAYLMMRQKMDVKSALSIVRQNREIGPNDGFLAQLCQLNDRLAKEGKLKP
RecA splice inh: inhibitors of M. tuberculosis RecA intein splicing | cell-free RecA intein splicing, fluorescence | inhibition, % (test concentration not listed) | actives 0.75% (n = 290,000) | AID 2221; in the data active means inhibition above about 30%;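 further: 0% = vehicle wells and 100% = reference inhibitor control wells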
SSB-PriA inh: inhibitors of Klebsiella pneumoniae PriA binding to SSB C-terminal tail | inhibition, % at 33 µM | AID 1272365 | actives 0.6% (n = 430,000) | AlphaScreen SSBct-PriA binding, biotinylated peptide; in the data active means inhibition mostly above about 37%, no sharp cut-off; inactive means mostly below about 20%;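 further: plate controls were negative control peptide for no effect and reference peptide for full effect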
SARS 3CLpro inh-1: SARS-CoV 3CLpro protease inhibition. P0C6X7. recombinant SARS-CoV 3CLpro, quenched FRET peptide cleavage. inhibition, % at 6 µM. actives 0.14% (n = 290,000); in the data active means inhibition above about 12%
SARS 3CLpro inh-2: SARS 3CLpro inhibition, confirmation assay; actives 36% (n = 380); inhibition, % at 6 µM; QFRET protease activity assay; shares compounds with SARS 3CLpro inh-1; in the data active means inhibition above about 13%
Starred values were filed as active, the others as inactive.

For Cc1nn(-c2ccccc2)c(N)c1C(c1ccccc1)c1c(C)nn(-c2ccccc2)c1N the results were CCHF vOTU inh -6, VHR inh abs 8, RecA splice inh 9, SSB-PriA inh 6, SARS 3CLpro inh-1 14* and SARS 3CLpro inh-2 -1.
For Cc1ccc(OCC(=O)N/N=C/c2ccc([N+](=O)[O-])o2)cc1 the results were CCHF vOTU inh 16, VHR inh abs 22, RecA splice inh 10, SARS 3CLpro inh-1 13* and SARS 3CLpro inh-2 -6.
`Cc1[nH]n(-c2ccccc2)c(=O)c1/C=N/O` gave CCHF vOTU inh 4, VHR inh abs 4, RecA splice inh 8 and SARS 3CLpro inh-1 7.
CC(=O)Nc1ccc(N(C(=O)Cn2nnc3ccccc32)C(C(=O)NC2CCCC2)c2ccc(O)c(O)c2)cc1 (stereo not drawn) was read as CCHF vOTU inh 7, VHR inh abs 2, RecA splice inh -4, SSB-PriA inh 8, SARS 3CLpro inh-1 20* and SARS 3CLpro inh-2 25*.
COc1cc(C(=O)Nc2ccc(Br)cc2F)on1 was read as SSB-PriA inh -15.
For CCCCCCCCN1C(=O)[C@H](CC(=O)N2CCOCC2)C[C@@]2(C(=O)OC)CC(C)(C)CC=C12 the results were CCHF vOTU inh 29.
Screening CCOC(=O)N1CCN(c2nc(Nc3ccc(C)c(Cl)c3)c3nccnc3n2)CC1 returned SSB-PriA inh -5.
O=C(Nc1nc(-c2ccccc2)cs1)c1cccc([N+](=O)[O-])c1C(=O)O was read as CCHF vOTU inh 1, VHR inh abs 22, RecA splice inh -4, SSB-PriA inh -7, SARS 3CLpro inh-1 16* and SARS 3CLpro inh-2 28*.
Screening O=C(NCc1cncc(-c2ccsc2)c1)c1cnccn1 returned SSB-PriA inh -4.
COC(=O)c1cc(-c2ccc3c(c2)OCO3)n[nH]1 was read as SSB-PriA inh -11.
CC(Oc1ccc(F)cc1)C(=O)Nc1nc(-c2ccccn2)cs1 (stereo not drawn) was read as CCHF vOTU inh -2, RecA splice inh 5 and SSB-PriA inh 57*.
`Cc1[nH][nH]c(=O)c1C(c1ccccc1[N+](=O)[O-])C(C#N)C#N` (stereo not drawn) gave CCHF vOTU inh -18, VHR inh abs 2, RecA splice inh 70*, SSB-PriA inh 8 and SARS 3CLpro inh-1 3.
For COCCN1CCCc2ccc(NS(=O)(=O)c3ccc(F)cc3)cc21 the results were SSB-PriA inh 20.
`COc1ccc(NC(=O)CC2C(=O)NCCN2C(=O)Nc2ccc(C(F)(F)F)cc2)cc1` (stereo not drawn) gave CCHF vOTU inh 10, VHR inh abs 10, RecA splice inh -2, SSB-PriA inh 1, SARS 3CLpro inh-1 13* and SARS 3CLpro inh-2 4.
For CCc1c(C)sc(NC(=O)Cc2ccccc2OC)c1C(=O)N1CCOCC1 the results were CCHF vOTU inh -8, VHR inh abs -14, RecA splice inh -3, SSB-PriA inh 0, SARS 3CLpro inh-1 13* and SARS 3CLpro inh-2 0.
Screening COc1ncccc1C(=O)NCCc1cc(C)no1 returned SSB-PriA inh 1.
`O=C(Nc1ccn(Cc2c(F)c(F)cc(F)c2F)n1)c1ccc(COc2ccc(Cl)cc2Cl)o1` gave CCHF vOTU inh -7, VHR inh abs -13, RecA splice inh 5, SSB-PriA inh 9 and SARS 3CLpro inh-1 1.
Screening COc1ccccc1-c1nnc(NC(=O)C2CC(=O)N(c3ccc(F)cc3)C2)o1 (stereo not drawn) returned SSB-PriA inh 13.
Screening Cc1ccc(CC(=O)Nc2nc(-c3ccc(F)cc3)cs2)c(C)c1 returned SSB-PriA inh -13.
For O=C(Cc1cc(=O)[nH]c(SCc2ccc(F)cc2)n1)NCc1ccc2c(c1)OCO2 the results were SSB-PriA inh -19.
For Cc1ccc(O)c(Nc2ncnc3ccccc23)c1 the results were CCHF vOTU inh 5, VHR inh abs 17, SSB-PriA inh -4, SARS 3CLpro inh-1 13* and SARS 3CLpro inh-2 1.
Screening CCN(CC)C(=O)c1cc(Cl)ccn1 returned CCHF vOTU inh -7, VHR inh abs 0, SSB-PriA inh -4 and SARS 3CLpro inh-1 -4.
`O=S(=O)(CCc1ccccc1)NCC1(c2cccs2)CCCC1` gave SSB-PriA inh -11.
For O=C(NCCN1CCCCC1)Nc1cccc(F)c1 the results were CCHF vOTU inh -5, VHR inh abs 57*, RecA splice inh 2, SSB-PriA inh 9 and SARS 3CLpro inh-1 -1.
For Cn1nc(C(=O)Nc2ccc(F)c(Cl)c2)ccc1=O the results were SSB-PriA inh -6.
For C/C(Cn1nnc([N+](=O)[O-])n1)=N\NC(=O)c1ccc(Cl)c(Cl)c1 the results were CCHF vOTU inh -11, VHR inh abs 14, RecA splice inh -6, SARS 3CLpro inh-1 14* and SARS 3CLpro inh-2 0.
Screening COc1cccc(/C=N/NC(=O)c2nnn(-c3nonc3N)c2CN(C)c2ccccc2)c1 returned CCHF vOTU inh 18, VHR inh abs 2, RecA splice inh 3, SARS 3CLpro inh-1 12* and SARS 3CLpro inh-2 0.
For O=C(N[C@H](Cc1ccc(Cl)cc1)C(=O)O)OCC1c2ccccc2-c2ccccc21 the results were CCHF vOTU inh 5, VHR inh abs 17, RecA splice inh 7, SSB-PriA inh -10 and SARS 3CLpro inh-1 6.
For NC(=S)N/N=C/c1ccc(C23CC4CC(CC(C4)C2)C3)cc1 the results were VHR inh abs 1, SARS 3CLpro inh-1 14* and SARS 3CLpro inh-2 -2.
`COc1ccccc1N(C)S(=O)(=O)c1ccc(Cl)c(C(=O)NNC(=O)c2ccccc2O)c1` gave CCHF vOTU inh 15, VHR inh abs 10, RecA splice inh 27, SSB-PriA inh -10 and SARS 3CLpro inh-1 6.
For O=C(NCC1COC2(CCCCC2)O1)c1cc(Cl)ccc1[N+](=O)[O-] (stereo not drawn) the results were SSB-PriA inh 6.
Screening CCN(CC(=O)Nc1ccc(NC(C)=O)cc1)C(=O)/C=C/c1ccccc1 returned CCHF vOTU inh -3, RecA splice inh -3 and SSB-PriA inh -5.
`O=C(CCS(=O)(=O)c1ccccc1)Nc1nc(-c2ccccn2)cs1` gave CCHF vOTU inh 1, RecA splice inh 1, SSB-PriA inh 34 and SARS 3CLpro inh-1 -4.
C=CCn1cc(C=NNc2nc3ccccc3[nH]2)c2ccccc21 was read as SSB-PriA inh 61*.
